Inconclusive results are not listed. Calls of active or inactive are those of the source.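 How the source made its calls, unless noted: active means percent response above 42, roughly 3 SD of non-fluorescent test compounds; inactive means the rest.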

Test [1] can be described thus: rapamycin-like changes in RPL19A-GFP expression – cell-based, S. cerevisiae, multiplex flow cytometry, primary screen (AID 1862; in the data active means percent of DMSO control GFP below about 86%;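 further: lower values mimic rapamycin by blocking the RPL19A rise seen in DMSO cells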). The following applies: S. cerevisiae RPL19A-GFP strain, flow cytometry fluorescence, 3 h; at 10 µM; stronger effect = lower value. In general terms: A flow cytometer gives signals particle by particle.
Test [2] in a line: TOR pathway GLN3 branch reporter MEP2-GFP changes – S. cerevisiae, multiplex flow cytometry, primary screen (AID 1867;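 active means GFP response, as percent of the DMSO control, above the screen-wide mean plus 3 SD, about 139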;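 further: median GFP channel fluorescence of barcode-gated MEP2-GFP cells measured by flow cytometry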). To be noted: S. cerevisiae MEP2-GFP strain, 3 h, at 10 µM, stronger effect = higher value, 100% means same as DMSO wells.
Test [3] in a line: TOR pathway RTG branch CIT2 reporter changes – S. cerevisiae, GFP fusion, multiplex flow cytometry, primary screen (AID 1870;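 active means percent response above a set limit, the screen-wide mean plus 3 SD, cut at about 130% in these data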;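 further: barcoded CIT2-GFP strain pooled with four other GFP strains with rapamycin as positive control; median GFP fluorescence per well over plate mean of DMSO wells so 100% = DMSO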). The following applies: S. cerevisiae CIT2-GFP expression, 3 h, at 10 µM, stronger effect = higher value.
Test [4] is described as follows: TOR pathway LAP4-GFP level changes – S. cerevisiae, multiplex flow cytometry, primary screen (AID 1873;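 active means GFP signal, as percent of the solvent control, above the screen mean plus 3 SD, about 149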). To be noted: S. cerevisiae LAP4-GFP expression, 3 h, at 10 µM, stronger effect = higher value.
Test [5] in a line: yeast AGP1-GFP level changes, GLN3 branch – cell-based, multiplex flow cytometry, S. cerevisiae, primary screen (AID 1887;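 active means GFP signal above the screen-wide mean plus 3 SD, that is over about 124.5% of the solvent control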;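 further: AGP1-GFP fusion strain of S. cerevisiae within a five-strain barcoded multiplex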). To be noted: 3 h, at 10 µM, stronger effect = higher value.
A short description of test [6]: reduced mouse 2C T cell binding to pMHC/ICAM-1 vesicles – MLPCN validation set, flow cytometry, LFA-1/ICAM-1 modulator project, pilot screen (AID 2523;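 active means response below a set limit, under 55% cells CD8-positive and vesicle-bound, and CD8 cells' 90th-percentile brightness under 279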;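 on vesicle binding response: mean PE anti-B7-1 fluorescence of CD8+ cells relative to row control; 100% = QL9-loaded vesicles with DMSO vehicle in the same plate row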). The following applies: 2C mouse CD8+ T cells, at 7 µM, stronger effect = lower value; double positive events: measured here: CD8+/vesicle+ event percentage.
Test [7] has as its target Integrin beta-1 (Homo sapiens) + Integrin alpha-4 (Homo sapiens) (UniProt P13612+P05556). The test can be described thus: alpha4beta1 integrin LIBS antibody binding reduction – U937 cells, HUTS-21 mAb, flow cytometry, validation set, VLA-4 allosteric modulator project, pilot screen (AID 2674;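 active means inhibition above 50%, about 3 SD of the validation set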;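 further: antibody binding induced by the VLA-4 ligand LDV present at three times its Kd; 0% = LDV ligand with antibody and no compound and 100% = antibody without LDV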). The following applies: HUTS-21 LIBS mAb binding, at 6.7 µM, stronger effect = higher value, binding induced by LDV ligand.

Test [8] can be described thus: calorie-restriction mimetic ROS inhibitors, yeast – validation compound set, pilot screen (AID 2706;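 active means superoxide response below 65% of plate, a cut near 3 SD across the whole screen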;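 further: yeast exposed to compound for one week at 30 degrees C before staining; 100% = mean of all compound wells on the same plate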). The following applies: S. cerevisiae aging, superoxide DHE fluorescence; at 10 µM; stronger effect = lower value.
Test [9] concerns the target Beta-adrenergic receptor kinase 1 (Homo sapiens) (UniProt P25098). The test can be described thus: GRK2 binders displacing RNA aptamer, biochemical, validation, human GRK2, bead flow cytometry (AID 488806;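 active means aptamer binding inhibition above 30%, about 3 SD of noise from non-fluorescent compounds; inactive means inhibition at or below 30%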). The following applies: bead-bound GRK2, FAM-aptamer displacement, at 10 µM, stronger effect = higher value.
In test [10] the target is Beta-2 adrenergic receptor (Homo sapiens) (UniProt P07550). The test can be described thus: agonist-induced loss of surface beta2AR – cell-based, FAP fluorogen, flow cytometry, validation set, pilot screen (AID 504459).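 Further: agonist-driven loss of surface beta2AR via internalization measured by FAP dye flow cytometry.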 To be noted: Am2.2-beta2AR cells, at 10 µM, stronger effect = higher value.
Beta-2 adrenergic receptor (Homo sapiens), sequence (P07550 whole entry, looked up): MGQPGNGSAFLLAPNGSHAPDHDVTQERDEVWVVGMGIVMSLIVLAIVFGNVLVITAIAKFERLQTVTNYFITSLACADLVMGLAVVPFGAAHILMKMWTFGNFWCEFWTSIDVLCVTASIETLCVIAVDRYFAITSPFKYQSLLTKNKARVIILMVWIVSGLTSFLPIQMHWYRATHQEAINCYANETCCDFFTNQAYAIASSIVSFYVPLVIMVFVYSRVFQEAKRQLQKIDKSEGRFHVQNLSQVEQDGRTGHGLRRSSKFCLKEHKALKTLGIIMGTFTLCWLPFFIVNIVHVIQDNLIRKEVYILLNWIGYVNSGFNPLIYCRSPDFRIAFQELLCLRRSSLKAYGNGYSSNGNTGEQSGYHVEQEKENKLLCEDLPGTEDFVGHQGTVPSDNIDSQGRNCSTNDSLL
In test [11] the target is AP-2 complex subunit beta (Homo sapiens) (UniProt P63010). Nature of the test: beta-arrestin/AP2 interaction blockers – biochemical, validation set, GST-AP2 beads, flow cytometry, pilot screen (AID 504541;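 active means inhibition above 54%, about 3 SD of non-fluorescent compounds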;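 further: AP2 carries R879A mutation and is captured from E. coli lysate; bead-bound FITC arrestin peptide fluorescence measuring arrestin peptide binding to AP2; 0% = DMSO wells and 100% = excess unlabeled arrestin peptide control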). The following applies: FITC arrestin peptide, at 10 µM, stronger effect = higher value, AP2 beta2 appendage fragment, R879A mutant.
AP-2 complex subunit beta (Homo sapiens), sequence (P63010 whole entry, looked up, the tested form may be a part, one chain of several): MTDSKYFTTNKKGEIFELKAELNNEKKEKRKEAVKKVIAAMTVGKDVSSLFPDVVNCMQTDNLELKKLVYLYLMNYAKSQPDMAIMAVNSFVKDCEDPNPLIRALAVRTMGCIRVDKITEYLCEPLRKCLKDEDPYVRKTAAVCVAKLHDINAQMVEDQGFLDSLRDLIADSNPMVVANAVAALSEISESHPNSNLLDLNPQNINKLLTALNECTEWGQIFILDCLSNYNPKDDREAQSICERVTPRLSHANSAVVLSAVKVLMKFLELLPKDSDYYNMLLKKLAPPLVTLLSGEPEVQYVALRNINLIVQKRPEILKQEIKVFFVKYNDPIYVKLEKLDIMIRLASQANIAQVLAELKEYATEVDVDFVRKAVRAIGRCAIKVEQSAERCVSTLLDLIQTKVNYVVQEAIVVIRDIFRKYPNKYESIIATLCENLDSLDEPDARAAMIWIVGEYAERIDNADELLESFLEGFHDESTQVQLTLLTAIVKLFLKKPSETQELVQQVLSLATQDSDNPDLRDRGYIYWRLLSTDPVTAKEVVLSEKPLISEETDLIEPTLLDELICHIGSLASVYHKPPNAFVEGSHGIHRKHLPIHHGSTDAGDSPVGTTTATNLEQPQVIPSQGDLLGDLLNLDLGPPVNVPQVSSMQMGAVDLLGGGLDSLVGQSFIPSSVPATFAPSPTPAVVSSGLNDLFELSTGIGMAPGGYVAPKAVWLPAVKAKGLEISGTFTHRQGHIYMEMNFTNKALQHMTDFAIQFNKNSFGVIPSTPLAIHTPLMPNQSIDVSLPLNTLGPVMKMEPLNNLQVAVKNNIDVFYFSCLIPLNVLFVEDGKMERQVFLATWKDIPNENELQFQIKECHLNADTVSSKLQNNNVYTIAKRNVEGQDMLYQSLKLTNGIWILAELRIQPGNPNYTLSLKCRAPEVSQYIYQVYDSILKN
Test [12] can be described thus: cytosolic pH regulators acting via V-ATPase – S. cerevisiae, pHLuorin, HTS validation (AID 504600; in the data active means response above about 15%;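 further: plate controls were DMSO for no effect and reference compound for full effect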). To be noted: V-ATPase proton transport, at 10 µM, stronger effect = higher value.
For test [13], the system named is anti-desmoglein-3 scFv antibody binding to human DSG3. The test can be described thus: blockers of pathogenic pemphigus antibody–desmoglein-3 binding – biochemical, validation compound set, bead-based, flow cytometry, pilot screen (AID 588368;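 active means binding below the plate cutoff, the plate median minus 3 SD, with a reading above zero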;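 further: signal is the median channel fluorescence of bead-bound GFP antibody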). To be noted: Protein G beads, DSG3-Fc, scFv-GFP binding, at 10 µM, stronger effect = lower value.
Test [14] in a line: Nile Red efflux blockade in pump-expressing yeast – validation compound set, multiplex, phenotypic, pilot screen (AID 588506;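 active means efflux inhibition above 0.42, the validation set average plus 4 SD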;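 further: Nile Red retained in cells so higher fluorescence means more efflux inhibition; 0 = negative control wells and 1 = enniatin B 25 µM full block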). The following applies: S. cerevisiae pump-expressing triplex, Nile Red efflux flow cytometry; at 10 µM; stronger effect = higher value; the pumps come from Candida albicans.
For test [15], the target named is ATP-binding cassette sub-family B member 6 (Homo sapiens) (UniProt Q9NP58). Nature of the test: blockers of ABCB6-driven porphyrin uptake – K562-ABCB6 cells, flow cytometry, validation set, pilot screen (AID 588550;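 active means inhibition above the screen-wide mean plus 3 SD, about 51%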;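 further: 0% = DMSO wells and 100% = benzethonium chloride 70 µM positive control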). To be noted: K562-ABCB6 porphyrin accumulation, 1 h, at 10 µM, stronger effect = higher value.
ATP-binding cassette sub-family B member 6 (Homo sapiens), sequence (Q9NP58 whole entry, looked up): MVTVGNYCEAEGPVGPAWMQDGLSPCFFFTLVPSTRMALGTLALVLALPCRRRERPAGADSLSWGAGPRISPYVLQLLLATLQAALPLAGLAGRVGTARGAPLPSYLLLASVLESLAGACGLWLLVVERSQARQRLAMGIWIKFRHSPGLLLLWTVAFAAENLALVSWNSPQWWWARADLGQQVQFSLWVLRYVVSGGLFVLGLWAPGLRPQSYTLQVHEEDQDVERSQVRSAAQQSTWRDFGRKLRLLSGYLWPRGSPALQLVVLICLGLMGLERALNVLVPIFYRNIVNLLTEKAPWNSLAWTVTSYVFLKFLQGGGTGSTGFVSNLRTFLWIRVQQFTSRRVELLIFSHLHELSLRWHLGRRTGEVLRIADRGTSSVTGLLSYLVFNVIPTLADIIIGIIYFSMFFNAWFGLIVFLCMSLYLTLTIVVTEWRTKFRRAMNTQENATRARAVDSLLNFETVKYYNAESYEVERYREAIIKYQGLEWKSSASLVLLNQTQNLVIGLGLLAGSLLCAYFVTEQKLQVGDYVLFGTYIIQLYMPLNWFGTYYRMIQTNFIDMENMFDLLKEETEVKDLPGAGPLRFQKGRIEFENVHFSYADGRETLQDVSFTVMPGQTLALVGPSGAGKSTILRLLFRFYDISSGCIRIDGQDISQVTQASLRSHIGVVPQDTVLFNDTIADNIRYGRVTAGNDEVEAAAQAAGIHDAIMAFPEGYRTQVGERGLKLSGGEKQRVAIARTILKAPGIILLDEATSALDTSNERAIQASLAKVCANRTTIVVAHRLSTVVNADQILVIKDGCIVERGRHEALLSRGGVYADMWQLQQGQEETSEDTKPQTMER
Test [16] in a line: AML differentiation inducers, ER-HoxA9 marrow cells – cell-based, GFP/MAC1 double positive, flow cytometry, validation set, primary screen (AID 588685;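 active means differentiation response of at least 50%, scaled between solvent and reference control, from cells with both markers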;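 further: compound exposure lasts four days before antibody staining and flow analysis; 0% = DMSO wells and 100% = 5 µM fulvestrant positive control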). To be noted: stronger effect = higher value, normalized: vehicle 0, fulvestrant 100.

Beta-adrenergic receptor kinase 1 (Homo sapiens), sequence (P25098 whole entry, looked up): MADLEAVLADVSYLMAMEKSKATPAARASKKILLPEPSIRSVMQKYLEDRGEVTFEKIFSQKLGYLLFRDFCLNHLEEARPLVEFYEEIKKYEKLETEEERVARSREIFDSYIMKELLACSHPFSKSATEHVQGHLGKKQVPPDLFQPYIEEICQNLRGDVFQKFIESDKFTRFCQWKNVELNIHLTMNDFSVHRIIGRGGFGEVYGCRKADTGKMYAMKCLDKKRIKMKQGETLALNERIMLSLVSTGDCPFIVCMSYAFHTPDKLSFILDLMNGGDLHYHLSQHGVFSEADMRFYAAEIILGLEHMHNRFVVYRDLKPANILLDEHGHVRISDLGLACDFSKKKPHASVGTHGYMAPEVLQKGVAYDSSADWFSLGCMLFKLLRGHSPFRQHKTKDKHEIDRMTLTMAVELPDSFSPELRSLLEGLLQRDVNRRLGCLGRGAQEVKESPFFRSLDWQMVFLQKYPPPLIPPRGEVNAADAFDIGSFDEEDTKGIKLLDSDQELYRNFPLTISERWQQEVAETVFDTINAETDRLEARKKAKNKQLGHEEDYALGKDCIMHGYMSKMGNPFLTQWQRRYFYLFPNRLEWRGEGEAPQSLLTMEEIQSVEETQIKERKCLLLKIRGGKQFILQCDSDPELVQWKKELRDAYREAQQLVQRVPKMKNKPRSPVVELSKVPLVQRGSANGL
Integrin beta-1 (Homo sapiens) + Integrin alpha-4 (Homo sapiens), sequence (P05556 whole entry, looked up): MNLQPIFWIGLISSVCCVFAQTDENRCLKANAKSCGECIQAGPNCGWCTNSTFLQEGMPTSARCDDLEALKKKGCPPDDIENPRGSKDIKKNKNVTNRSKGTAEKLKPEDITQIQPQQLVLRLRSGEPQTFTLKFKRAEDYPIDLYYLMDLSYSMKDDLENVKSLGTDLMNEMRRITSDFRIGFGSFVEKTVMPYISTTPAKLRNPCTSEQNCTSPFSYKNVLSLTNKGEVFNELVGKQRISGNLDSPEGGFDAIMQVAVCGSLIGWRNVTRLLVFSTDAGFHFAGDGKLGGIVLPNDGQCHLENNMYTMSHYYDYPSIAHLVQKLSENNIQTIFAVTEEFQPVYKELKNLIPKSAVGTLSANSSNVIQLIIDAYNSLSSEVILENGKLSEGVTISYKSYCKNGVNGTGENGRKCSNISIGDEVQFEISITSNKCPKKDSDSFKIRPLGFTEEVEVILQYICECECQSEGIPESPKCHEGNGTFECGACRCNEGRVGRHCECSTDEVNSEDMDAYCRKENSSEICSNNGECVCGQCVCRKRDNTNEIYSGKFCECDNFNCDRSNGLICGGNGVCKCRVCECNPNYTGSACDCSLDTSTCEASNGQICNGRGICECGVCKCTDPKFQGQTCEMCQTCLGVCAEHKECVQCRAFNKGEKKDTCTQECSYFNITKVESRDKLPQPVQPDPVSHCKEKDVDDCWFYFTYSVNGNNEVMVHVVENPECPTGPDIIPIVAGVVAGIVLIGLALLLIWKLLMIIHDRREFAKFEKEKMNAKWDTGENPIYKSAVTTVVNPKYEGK
Integrin beta-1 (Homo sapiens) + Integrin alpha-4 (Homo sapiens), sequence (P13612 whole entry, looked up): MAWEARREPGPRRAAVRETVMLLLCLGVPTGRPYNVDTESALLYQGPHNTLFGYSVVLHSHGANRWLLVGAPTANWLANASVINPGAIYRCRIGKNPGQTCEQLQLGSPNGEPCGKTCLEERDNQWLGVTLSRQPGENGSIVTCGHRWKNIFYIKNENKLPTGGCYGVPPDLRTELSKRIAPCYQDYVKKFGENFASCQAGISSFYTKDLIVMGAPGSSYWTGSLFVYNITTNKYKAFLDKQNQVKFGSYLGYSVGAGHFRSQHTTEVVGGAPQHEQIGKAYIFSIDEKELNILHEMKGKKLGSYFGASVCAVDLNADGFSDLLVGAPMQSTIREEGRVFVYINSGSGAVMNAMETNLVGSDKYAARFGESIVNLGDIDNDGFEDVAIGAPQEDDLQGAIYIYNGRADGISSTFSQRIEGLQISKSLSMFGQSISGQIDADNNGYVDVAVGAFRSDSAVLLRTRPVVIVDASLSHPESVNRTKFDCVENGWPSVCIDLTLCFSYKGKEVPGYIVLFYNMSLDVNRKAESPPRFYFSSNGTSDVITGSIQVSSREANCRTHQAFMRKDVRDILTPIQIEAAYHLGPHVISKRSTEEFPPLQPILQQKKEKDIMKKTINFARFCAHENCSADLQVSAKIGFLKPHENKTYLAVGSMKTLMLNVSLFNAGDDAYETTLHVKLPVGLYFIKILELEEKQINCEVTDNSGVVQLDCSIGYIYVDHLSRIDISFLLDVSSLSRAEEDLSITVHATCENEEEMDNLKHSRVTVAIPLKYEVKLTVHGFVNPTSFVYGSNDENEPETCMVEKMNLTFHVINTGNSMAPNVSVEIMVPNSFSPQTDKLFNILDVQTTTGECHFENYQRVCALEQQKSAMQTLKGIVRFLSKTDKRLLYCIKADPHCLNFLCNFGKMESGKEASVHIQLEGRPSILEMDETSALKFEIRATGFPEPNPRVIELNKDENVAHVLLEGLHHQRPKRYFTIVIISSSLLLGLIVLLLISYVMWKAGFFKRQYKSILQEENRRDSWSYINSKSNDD

Consider `COc1ccc(CC(=O)NCC2(c3ccc(OC)c(OC)c3)CCOCC2)cc1`, for which the percent of DMSO control GFP in [1] is 103% (inactive). Further, the GFP response vs DMSO is 96.3% (inactive) in test [2] and 82.8% (inactive) in test [4]. In addition, the percent response of DMSO control in test [3] was 104% (inactive). Moreover, the GFP response, % of DMSO in [5] was 89.7% (inactive). In addition, the double positive events in [6] stood at 54%. The vesicle binding response in [6] was 175% (inactive). Further, the inhibition (as a rule, the drop in the measured response relative to a control, in per cent) in [7] is 5.03% (inactive); in [11], -7.91% (inactive); in [15], -23% (inactive). Also, in [8], the superoxide response (% of plate) was 102% (inactive). Moreover, in test [9], the aptamer binding inhibition is 8% (inactive). Besides, the values for the response in [10] and in test [12] were -10.1% (inactive) and 0.74% (inactive), respectively. Moreover, in test [13], the binding (% of control) is 99.3% (inactive). Besides, the efflux inhibition (fraction of control) in test [14] was -0.35 (inactive). Further, in test [16], the differentiation response is -12% (inactive).

With `COc1cccc(C2CC(=O)C3=C(C2)Nc2ccccc2N(C(=O)CCC(=O)O)C3c2ccc(F)cc2)c1` (stereo not drawn), in test [1], the percent of DMSO control GFP is 95% (inactive). The GFP response vs DMSO in [2] is 149% (active); in test [4] it was 89.1% (inactive). For the same compound, the percent response of DMSO control in test [3] was 102% (inactive). The GFP response, % of DMSO in [5] was 93.8% (inactive). Moreover, the double positive events in [6] was 64%. Besides, the vesicle binding response in test [6] is 213% (inactive). Further, the inhibition in test [7] was 11.3% (inactive); in test [11] it was 30.9% (inactive); in [15] it was 4% (inactive). Further, the superoxide response (% of plate) in [8] was 98% (inactive). Besides, the aptamer binding inhibition in [9] was 4% (inactive). Further, the response is -3.62% (inactive) in test [10] and -2.19% (inactive) in test [12]. Also, the binding (% of control) in test [13] is 102% (inactive). Also, the efflux inhibition (fraction of control) in [14] is -0.13 (inactive). For the same compound, in [16], the differentiation response was -1.64% (inactive).

Consider `CN(Cc1c(C(=O)N(C)Cc2ccccc2)nc2ccccn12)CC1Cc2ccccc2O1` (stereo not drawn), for which, in test [1], the percent of DMSO control GFP was 98.4% (inactive). The GFP response vs DMSO was 104% (inactive) in test [2] and 89.4% (inactive) in test [4]. Also, in [3], the percent response of DMSO control was 98.2% (inactive). Further, in test [5], the GFP response, % of DMSO is 93.7% (inactive). The compound also came in with a double positive events in [6] of 61.4%. Besides, the vesicle binding response in test [6] was 2590% (inactive). Further, the inhibition in test [7] is -11.8% (inactive); in [11], -19.1% (inactive); in test [15], 14% (inactive). Further, in [8], the superoxide response (% of plate) is 105% (inactive). The aptamer binding inhibition in test [9] was 3% (inactive). In addition, the values for the response in test [10] and in test [12] were 0.21% (inactive) and -0.37% (inactive), respectively. In [13], the binding (% of control) is 98.2% (inactive). For the same compound, the efflux inhibition (fraction of control) in test [14] was 0.17 (inactive). In test [16], the differentiation response is -2.64% (inactive).

Regarding `COc1cc2nc(-c3ccccc3)nc(N3CCCC3)c2cc1OC`, in [1], the percent of DMSO control GFP was 104% (inactive). The figures for the GFP response vs DMSO in [2] and in test [4] were 98.3% (inactive) and 82.2% (inactive), respectively. The percent response of DMSO control in test [3] is 107% (inactive). Further, in test [5], the GFP response, % of DMSO is 104% (inactive). For the same compound, the double positive events in [6] turned out to be 68.2%. Further, the vesicle binding response in test [6] was 459% (inactive). In addition, the inhibition in test [7] is -36.8% (inactive); in [11], -3.58% (inactive); in test [15], 11% (inactive). The superoxide response (% of plate) in test [8] was 85.3% (inactive). Moreover, the aptamer binding inhibition in [9] was 6% (inactive). The values for the response in [10] and in [12] were -10% (inactive) and 2.32% (inactive), respectively. Also, the binding (% of control) in [13] was 98.2% (inactive). Also, in test [14], the efflux inhibition (fraction of control) was -0.07 (inactive). In addition, in test [16], the differentiation response is -1.71% (inactive).

The values are drawn from PubChem BioAssay.
